Only some compounds are listed: those with a hit (about 6.1% of all), similar ones and a draw of the others.
M1 ag: activates the M1 muscarinic receptor | CHO-M1 cells, Fluo-4 calcium fluorescence, agonist mode; stronger effect = higher value | B-score at 10 µM | hit rate 3% among 64,000;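 active = fluorescence rise, raw or as B-score row- and column-corrected plate score, outside the 99.7% band of its plate's samples, either direction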
M1 antagonist: M1 muscarinic receptor (rat) antagonism; B-score at 10 µM; hit rate 3.4% among 64,000; CHO-M1 cells, Fluo-4 calcium, ACh EC80 antagonist mode; stronger effect = lower value;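 active = calcium fluorescence response, raw or row-and-column corrected B-score, differing from the plate sample mean either way at a set confidence level, mostly lower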
DUSP1 inh: human dual specificity phosphatase 1 inhibition | recombinant MKP-1, OMFP hydrolysis fluorescence | inhibition, %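 (compounds tested at a single concentration somewhere between 10 and 100 µM)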 | hit rate 0.15% among 65,000 | AID 374;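 active = inhibition above about 50%, limit read from the data; inconclusive = inhibition over screen mean plus 3 SD, below that limit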;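 also: 0% = DMSO max control wells and 100% = wells with enzyme stopped by NaOH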
Cdc25B inh: inhibitors of human Cdc25B phosphatase; P30305; inhibition, %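 (compounds tested at 10 µM final in the well)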; hit rate 0.1% among 65,000; AID 368; recombinant Cdc25B, OMFP fluorescence Ex485/Em525; in the data active = inhibition above about 50%
Target sequence (P30305 whole entry, looked up): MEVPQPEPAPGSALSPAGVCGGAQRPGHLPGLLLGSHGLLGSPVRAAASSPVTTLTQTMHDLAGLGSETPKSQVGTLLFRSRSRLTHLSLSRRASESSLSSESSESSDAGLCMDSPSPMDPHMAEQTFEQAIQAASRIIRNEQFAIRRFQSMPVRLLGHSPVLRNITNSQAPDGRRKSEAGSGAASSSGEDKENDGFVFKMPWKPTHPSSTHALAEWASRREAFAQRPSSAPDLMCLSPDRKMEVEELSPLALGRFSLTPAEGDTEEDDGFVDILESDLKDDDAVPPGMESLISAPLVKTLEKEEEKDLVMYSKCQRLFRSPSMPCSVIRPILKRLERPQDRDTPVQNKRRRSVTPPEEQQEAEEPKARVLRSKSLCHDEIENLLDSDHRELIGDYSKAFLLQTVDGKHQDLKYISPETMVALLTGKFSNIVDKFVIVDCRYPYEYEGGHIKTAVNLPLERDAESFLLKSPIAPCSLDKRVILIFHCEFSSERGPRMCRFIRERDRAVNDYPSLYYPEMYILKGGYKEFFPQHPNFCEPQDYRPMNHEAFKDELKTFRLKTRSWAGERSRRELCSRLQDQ
MMP13 inh: MMP13 (human) collagenase inhibition; MMP-13 fTHP FRET cleavage, Mca fluorescence; hit rate 0.07% among 65,000; inhibition, % at 4 µM; P45452; AID 570;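 active = inhibition above the mean of compound-free control plate wells plus 3 SD, cut at about 14% in these data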;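 also: 0% = DMSO wells and 100% = wells with reference MMP-13 inhibitor after basal subtraction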
Hsp90 block: displaces geldanamycin probe from tumor Hsp90 | NCI-N417 lysate Hsp90, Cy3B-geldanamycin FP displacement | inhibition, % at 30 µM | hit rate 0.35% among 64,000 | AID 429;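 active = inhibition above 50%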;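 also: 0% = tracer plus lysate wells and 100% = tracer alone without lysate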
Redox 05 DTT: redox cycling H2O2 generation, Cdc25B counter-screen; shares compounds with Cdc25B inh; cell-free redox cycling H2O2 generation, 0.5 mM DTT; EC50, µM; hit rate 50% among 30; AID 682; in the data active = EC50 below about 30 µM
Redox H2O2 1DTT: counter-screen for Cdc25B probes: redox cycling H2O2 in 1 mM DTT. EC50, µM. 30 tested, under 10 active. cell-free redox cycling H2O2 generation. shares compounds with Cdc25B inh; in the data active = EC50 below about 50 µM
Redox H2O2: counter-screen for MKP-1 and MKP-3 probes: redox cycling H2O2 generation. shares compounds with DUSP1 inh. DTT, phenol red/HRP. EC50, µM. 60 tested, under 10 active. AID 672; call rule not given here
M1 agonist conf: confirmation of rat M1 muscarinic receptor agonists; shares compounds with M1 ag; CHO-M1 cells, Fluo-4 calcium fluorescence, agonist mode; actives lie on both sides; fluorescence change (max-min) at 10 µM; hit rate 19% among 1,700; AID 1488;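 active = fluorescence change differs from the solvent-only DMSO control mean at a set confidence level in both duplicate runs; inconclusive = differs from solvent-only control mean in just one of two runs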;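 also: an EC20 dose of acetylcholine follows compound addition during the same imaging run; raw fluorescence intensity difference in instrument units with no normalization to controls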
M4 agonist ctr: counter-screen for M1 agonists: activity at rat M4 receptor. CHO M4/Gqi5 cells, Fluo-4 calcium fluorescence, agonist mode; actives lie on both sides. shares compounds with M1 ag. AID 1741. fluorescence change (max-min) at 10 µM. hit rate 9% among 1,700;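 active = fluorescence change differing from the plate's solvent-only control wells at 99.7% confidence in both duplicates, whether higher or lower; inconclusive = differs from solvent controls in only one of two duplicates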
Starred values were filed as active, the others as inactive; i = inactive; ? = inconclusive; · = no result shown.

SMILES | M1 ag | M1 antagonist | DUSP1 inh | Cdc25B inh | MMP13 inh | Hsp90 block | Redox H2O2 | M1 agonist conf | M4 agonist ctr | others
CC1CCCN(C(=O)CSCC(=O)Nc2nc(-c3cccs3)cs2)C1 (configuration not stated) | 6.82* | 0.161 | 0.3 | -5.1 | 5.7 | -3.8 | · | -1.2 | -34.8
COc1ccc(NC2=C(C(C)=O)C(c3ccc4c(c3)OCO4)C(C(C)=O)C(C)(O)C2)cc1 (configuration not stated) | · | · | -9.6 | -16.1 | 2.6 | 1.0 | · | · | ·
O=C(NCCc1c[nH]c2ccccc12)c1cnc2sccn2c1=O | 3.24* | 1.14 | 20.1 | -5.4 | 7.3 | 0.0 | · | -14.2 | ?
COCCn1cnnc1SCC(=O)Nc1ccccc1C(=O)Nc1ccc2c(c1)OCO2 | 0.467 | 0.0127 | 18.9 | 4.1 | -2.2 | 2.0 | · | · | ·
CCN(c1nc(N)c(C(=O)N=C(N)N)nc1Cl)C(C)C | · | · | · | · | · | -4.2 | · | · | ·
Cc1ccc(-c2nc(CSCC(=O)N3CCN(c4ccccn4)CC3)c(C)o2)cc1 | 5.6* | -2.28* | 6.5 | -14.5 | -3.8 | -1.1 | · | ? | -51.8
CCOC(=O)COc1ccc(S(=O)(=O)N2CCc3ccccc3C2)cc1 | 0.356 | 0.0473 | -7.6 | -14.4 | 2.6 | -19.9 | · | · | ·
CCCCn1c(SCC(=O)c2ccc(OC)cc2OC)nc2cc(S(N)(=O)=O)ccc21 | -0.0207 | -0.208 | 53.8* | 27.7 | 1.2 | -0.7 | >50 | · | ·
Cn1c(=O)cc(SCC(=O)Nc2cccnc2)c2ccccc21 | 2.69* | -0.212 | 31.5 | 28.8 | -2.2 | -1.7 | · | 1.18 | -13.5
Cc1cccc(C)c1NC(=O)CSc1nnc([C@H](C)NC(=O)OC(C)(C)C)o1 | 0.642 | -0.028 | -5.3 | 7.0 | 2.5 | 2.4 | · | · | ·
COc1ccc(S(=O)(=O)Cc2ccc(C(=O)NCc3cccs3)o2)cc1 | -0.0242 | 0.46 | 8.6 | 0.1 | -0.8 | 1.7 | · | · | ·
Cc1ccc(C2C(C#N)=C(N)Oc3c2sc2ccccc32)o1 (configuration not stated) | 109* | -0.0519 | 14.6 | 3.5 | -6.4 | -11.9 | · | 165* | 52.8
CCCCOc1ncnc2c1[nH]c1ccccc12 | 0.81 | -1.29 | 28.9 | -2.0 | -37.6 | -6.8 | · | · | ·
CC1CCCCN1C(=O)CSCC(=O)Nc1nc(-c2cccs2)cs1 (configuration not stated) | 7.96* | -0.823 | -0.8 | 1.6 | 5.1 | 0.1 | · | -13.6 | -54.5
CCOC(=O)CSc1nc2sc3c(c2c(=O)[nH]1)CCCC3 | -0.548 | 0.0242 | 3.8 | 4.1 | 4.9 | -1.0 | · | · | ·
COc1cc(/C=C(/C#N)c2ccc(F)cc2)ccc1OCc1ccc(C(=O)O)o1 | 0.495 | 0.0215 | 62.3* | -3.1 | 6.2 | -4.5 | >50 | · | ·
O=C1C=C(NCc2ccc(Cl)c(Cl)c2)CC1 | -0.00538 | 1.04 | 70.3* | -2.6 | -1.8 | -0.5 | >50 | · | ·
N#Cc1c(N2CCCC2)nc(N)c2c(N)nc(N3CCCC3)cc12 | -0.595 | 0.122 | 76.0* | 101.2* | -260.5 | 76.8* | >50 | · | · | Redox 05 DTT=13.2*;Redox H2O2 1DTT=27.5*
O=C(C1CC1(c1ccccc1)c1ccccc1)N1CCOCC1 (configuration not stated) | -2.75* | -0.0299 | -13.2 | 0.6 | 3.3 | -2.7 | · | -16.3 | -43.8
Cc1ccc(OCC(O)CNS(=O)(=O)c2ccccc2C(=O)N2CCCCC2)cc1 (configuration not stated) | 0.0523 | -0.0301 | -24.7 | -1.0 | 7.5 | -6.4 | · | · | ·
CN1C(=S)SC(N(O)C(=O)Nc2ccccc2)C1(C)C (configuration not stated) | 0.289 | 0.0481 | 11.6 | -7.3 | -2.4 | -3.2 | · | · | ·
C=CCOC(=O)c1[nH]c2c(c1C)C(=O)CC(c1cc(OC)c(OC)c(OC)c1)C2 (configuration not stated) | 3.3* | 0.159 | -10.5 | -12.8 | 4.1 | -0.8 | · | -11.6 | -33.2
O=C(OC1CCCCC1)c1ccc2c(c1)C1C=CCC1C(C(=O)O)N2 (configuration not stated) | -1.09 | -0.523 | 52.1* | 63.4* | 0.9 | -6.2 | >50 | · | · | Redox 05 DTT=>50;Redox H2O2 1DTT=>50
O=C(NCCN1CCN(c2ccccc2)CC1)C1CCN(S(=O)(=O)N2CCOCC2)CC1 | 0.266 | -0.00755 | 14.0 | -7.1 | 1.9 | 2.2 | · | · | ·
C=C(C)Cn1c(=O)c2c(nc3n2CCN3c2cccc(Cl)c2C)n(C)c1=O | 3.03* | -1.58 | -23.7 | -0.6 | 1.1 | -2.5 | · | -11.7 | -32.2
SMILES | M1 ag | M1 antagonist | DUSP1 inh | Cdc25B inh | MMP13 inh | Hsp90 block | Redox H2O2 | M1 agonist conf | M4 agonist ctr | others
CC1=C(C(=O)OCC2CCCO2)C(c2ccc(C)o2)C2=C(CC(c3ccc(F)cc3)CC2=O)N1 (configuration not stated) | -0.217 | -0.502 | 19.2 | -6.4 | 1.9 | -3.3 | · | · | ·
CCOc1ccc(-c2cc3nc(C4CCN(C(=O)OC(C)(C)C)CC4)c(C(=O)O)cn3n2)cc1 | -0.198 | -1.1 | 64.5* | -2.9 | -42.5 | -0.7 | >50 | · | ·
O=C(O)c1ccccc1S(=O)(=O)c1ccccc1CO | 8.03* | -0.00556 | 25.3 | -3.3 | -6.0 | 0.9 | · | -11.9 | -45.4
CC(C)(C)N1C(=O)Cc2c1nc(N)c1c(N)nc(N3CCCCC3CO)c(C#N)c21 (configuration not stated) | 4.75 | -0.471 | 53.4* | -0.2 | -35.4 | -4.7 | >50 | · | ·
Cc1cc(C)nc(-n2nc(C)c3c(=O)[nH]c(C(F)(F)F)nc32)n1 | -0.459 | -0.283 | -0.9 | -5.2 | 4.4 | · | · | · | ·
Cn1c(=O)c2c(nc(CN3CCCCC3)n2CCCc2ccccc2)n(C)c1=O | 0.692 | -0.131 | -1.8 | 0.1 | 2.4 | -1.3 | · | · | ·
CCC(=O)n1nc(NCc2ccccc2OC)nc1NCc1ccccc1OC | 0.705 | -1.18 | 3.0 | -6.7 | -2.5 | -2.1 | · | · | ·
Cc1nn(C/C(C#N)=N\O)c(C)[n+]1N | 0.215 | 0.329 | -17.0 | 5.8 | 3.1 | -2.6 | · | · | ·
O=c1[nH]c(Nc2ccccc2)cc2ccccc12 | 5.49* | -0.371 | 21.5 | 85.4* | -33.3 | 27.6 | · | ? | 43.4 | Redox 05 DTT=>50;Redox H2O2 1DTT=>50
CCC1Oc2ccc(C)cc2N(CC(=O)N2CCN(c3ccc(F)cc3)CC2)C1=O (configuration not stated) | 2.32* | 0.569 | 0.6 | 8.8 | -5.5 | -3.6 | · | -11.3 | ?
Cc1nc2c(C(=O)NCCC3=CCCCC3)c[nH]n2c(=O)c1Cl | -0.0696 | -0.00818 | 53.7* | -1.0 | -2.9 | 1.9 | >50 | · | ·
CCOc1ccc2noc3c2c1C(=O)c1ccccc1-3 | 397* | -9.63* | 65.0* | 92.0* | 1.5 | -2.6 | >50 | 3216* | 2874* | Redox 05 DTT=>50;Redox H2O2 1DTT=>50
CCCC1(C(=O)O)NC(c2ccc(OC)cc2O)C2C(=O)N(c3ccc(OC)cc3)C(=O)C21 (configuration not stated) | -0.0252 | -0.0982 | 7.2 | -10.7 | -5.9 | 0.9 | · | · | ·
COc1cc(N=Cc2ccc([N+](=O)[O-])cc2)c2ncccc2c1 | · | · | · | · | · | -0.7 | · | · | ·
CC(C)Cn1c(N)c(C(=O)COC(=O)c2cc(-c3ccco3)nc3ccccc23)c(=O)n(C)c1=O | -0.0377 | -0.0417 | 50.6* | 41.2 | -2.1 | -8.9 | >50 | · | ·

Source: PubChem
